Screening results from PubChem BioAssay.
FMDV antiviral = antivirals against foot and mouth disease virus; Potency, µM (top dose mostly 57.9 µM), inactives show top-dose activity change, negative = inhibition, usual class: inhibitors; FMDV antiviral cell-based qHTS; 1.2% of 410,000 active; calls by dose curve; tested in HEK293T cells; note: read-out not given here; potency is the fitted concentration of half-maximal effect; nearly all actives have a fitted effect of over 45% in size
Lassa entry inh = inhibitors of Lassa virus binding or cell entry; 1.2% of 300,000 active; Potency, µM (highest dose often 37.9 µM), for inactives: at the highest dose activity change, negative = inhibition, usual class: inhibitors; AID 540256; Lassa virus pseudotype entry inhibition, cell reporter; calls by dose curve; tested in HEK293 cells; note: potency is the fitted concentration of half-maximal effect; nearly all actives have a fitted effect of over 50% in size
HCMV inh = inhibitors of human cytomegalovirus. HFF cells, HCMV-luciferase reporter, 72 h; stronger effect = lower value. 4.5% of 410,000 active. activity change, negative = inhibition, % at 57.5 µM; in the data active = activity change below about -60%; inconclusive = no clear call, values can overlap the other calls; inactive = above about -39%
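Screen run at 2 compound doses on HFFs infected with reporter HCMV, MOI 1 PFU/cell. Luciferase activity from cell lysates at 72 h post infection gave inhibition relative to buffer-only and Salinomycin wells.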
Marburg entry inh = inhibitors of Marburg virus binding or cell entry; Marburg virus pseudotyped entry inhibition, cell reporter; Potency, µM (titrated, usually from 37.8 µM), without a hit: top-dose activity change, negative = inhibition, usual class: inhibitors; 1.8% of 300,000 active; calls by dose curve; tested in HEK293 cells; note: potency is the fitted concentration of half-maximal effect
An asterisk follows results filed as active; ? = inconclusive; . = not tested or not shown; + = active, no number; [ ] = another dose, or the depositor's remark. Sampled rows, rich in hits. Any-hit rate of the full collection: about 6.2%. % is set by controls: 0 for no effect and ±100 for the full control effect.

SMILES	FMDV antiviral	Lassa entry inh	HCMV inh	Marburg entry inh
COc1cccc(-c2cc3c(Nc4cccnc4)nccc3n2C)c1	.	.	-10	.
COc1cccc(/C=N/NC(=O)c2nc(-c3ccccc3)cc(-c3ccccc3)n2)c1O	0%	?	-97*	?
Cc1cc([N+](=O)[O-])nn1CC(=O)Nc1ccc(Cl)cn1	-8%	-6%[46.1 µM]	-60*	-1%[46.1 µM]
O=C(Nc1nonc1-c1ccc(Cl)cc1)c1ccccc1F	-25%	10%[46.1 µM]	-68*	?
CCn1c(=O)cc(SCC(=O)N2CCN(Cc3ccc4c(c3)OCO4)CC2)c2ccccc21	40µM*	-19%	99	1%
O=C(COC(=O)CCc1c[nH]c2ccccc12)Nc1ccccc1C(F)(F)F	-17%	.	-94*	.
O=c1[nH]c(NNC(=S)NCc2ccccc2)nc2c1C1(CCCCC1)Cc1ccccc1-2	-23%	.	-62*	.
O=C(NNC1=C(C(=O)C(F)(F)F)CCC1)c1ccccc1O	-19%	-10%	55	-21%
CCS(=O)(=O)c1nc(S(=O)(=O)c2ccc(C)cc2)c(N2CCN(CCO)CC2)s1	-6%	.	-33	.
CN1CCN(c2ncc3nc(CCc4ccccc4)c(=O)n(C)c3n2)CC1	29%	.	.	.
CCCC1NC(=O)c2cc3ccccc3cc2-n2c1nc1ccc(C)cc1c2=O (stereo not given)	?	.	-23	.
CCCCC(C(=O)NC1CCCC1)N(Cc1ccccc1)C(=O)c1snc(C(N)=O)c1N (stereo not given)	-14%	?	-61*	?
CCOc1ccc(S(=O)(=O)N2CN(c3cccc(C(C)=O)c3)c3nc4ccccc4nc32)cc1	-15%	?	-71*	-11%
O=C(NC(=S)Nc1cccc2[nH]ncc12)c1ccccc1	15%	4%[46.1 µM]	-62*	?
CCCN(C(=O)Cn1cnc2onc(-c3ccc(F)cc3)c2c1=O)c1cccc(Cl)c1	-20%	-2%[46.1 µM]	9	.
COc1ccccc1Sc1nc(-c2ccccn2)ncc1OC	-11%	?	?	?
COc1cc(NC(C)CCCNC(C)C)c2ncccc2c1OC (stereo not given)	-12%	-22%	-82*	1%
O=C(Nc1cccc2ncccc12)c1ccc(F)cc1	-8%	8%	-64*	-5%
O=C(Nc1cc(F)ccc1F)N1CCN(c2ccnc3cc(Cl)ccc23)CC1	32µM*	.	-83*	.
COC(=O)[C@]1(Sc2ccc(OC)cc2)CC(=O)N[C@@H]1c1ccc(OC(C)C)c(OC)c1	.	.	-9	.
O=C1[C@H]2[C@H]3[C@H](O)[C@H](O)C/C(=N\OC[C@@H](O)COCc4ccco4)[C@H]3CC[C@H]2C(=O)N1C1CCCCC1	.	.	.	-22%[14.2 µM]
Cc1cc(-n2ccnc(NCCc3ccc(S(N)(=O)=O)cc3)c2=O)ccc1Br	?	-20%[46.1 µM]	-6	.
CCn1c(C)c(C(C)=O)c(N2CCN(c3ccccc3)CC2)nc1=S	-8%	2%	54	-5%
CCOC(=O)Cc1ccc(NC(=O)c2ccc([N+](=O)[O-])cc2)cc1	-3%	-20%	-33	-19%
Cc1c(N=Nc2c(-c3ccc([N+](=O)[O-])cc3)[nH]n(C(N)=S)c2=O)cccc1[N+](=O)[O-]	?	?	-96*	2.8µM*
SMILES	FMDV antiviral	Lassa entry inh	HCMV inh	Marburg entry inh
COC[C@H]1OC(=O)c2coc3c2[C@@]1(C)C1=C(C3=O)[C@H]2CCC(=O)[C@@]2(C)C[C@H]1OC(C)=O	.	.	.	0.045µM*
COc1ncc2nc(C)c(=O)n(C3CC3)c2n1	-13%	.	.	.
COC(=O)C(C(=O)OC)C(C(=O)OC)C(C(=O)OC)C(=O)OC	-22%	17%	-88*	?
Cc1cnnn1-c1cccc([N+](=O)[O-])c1	5%	10%	-37	4%[46.1 µM]
CN(C)CCNC(=O)C(=O)NCC1OCCN1S(=O)(=O)c1ccc(F)cc1 (stereo not given)	-17%	.	13	.
Cc1cccc(C(=O)Nc2ccccc2OCc2cc(=O)n3c(C)csc3n2)c1	-15%	?	6	9%[46.1 µM]
CCOc1ccc(CN2C(=O)c3ccccc3Sc3ccc(C(=O)NCCCN4CCOCC4)cc32)cc1	-14%	?	-31	?
Cc1c(O)ccc2c(-c3ccccc3)cc(=O)oc12	-26%	.	-71*	.
CCC(C)(C)NC(=O)C(c1ccc(OC)cc1)N(C(=O)CCC(=O)Nc1cc(C)on1)c1cccc(F)c1 (stereo not given)	-15%	7.1µM*	1	?
COC(=O)C1[C@H]2[C@@H]3[C@H](c4ccc(C)o4)Nc4ccc(Cl)cc4[C@@H]3N(C(=O)OC(C)(C)C)[C@@H]12 (stereo not given in full)	.	.	-36	.
COCCN(CCOC)c1nc(-c2ccccc2)nc2ccccc12	?	.	-36	.
COc1cc(OC)c(NC(=O)c2cc3ccccc3cc2O)cc1Cl	-17%	?	-81*	?
COc1cc(N2CCC(O)CC2)ccc1Nc1nnc(Cl)c(Nc2ccccc2S(C)(=O)=O)n1	20µM*	.	.	.
COc1ccc(-c2cc(C(F)(F)F)nc(S(=O)(=O)CCCC(=O)Nc3cccc(O)c3)n2)cc1OC	20µM*	?	-99*	?
O=C(C1CC(=O)N(c2ccc3c(c2)OCCO3)C1)N1CCN(c2ccccc2)CC1 (stereo not given)	?	-12%	-70*	4%
O=C(Nc1ccc2c(c1)CCC2)Nc1ccccc1F	-5%	.	111	.
Oc1ccc(Nc2nc(-c3ccc(Cl)cc3)nc3ccccc23)cc1	7%	?	-61*	?
CCCS(=O)(=O)NC(=O)C1(C)CCCN(C(=O)c2c(-c3ccccc3)noc2C)C1 (stereo not given)	-6%	.	-63*	.
COc1ccc2c(Cn3cnc4cc([N+](=O)[O-])ccc4c3=O)cc(=O)oc2c1	?	?	.	4.5µM*
O=C(O)c1cc(N/N=C/c2ccc3c(c2)OCCO3)ccc1Cl	2.5µM*	1.6µM*	163	?
COc1ccc(C)cc1NC(=O)CSc1nc2ccccc2nc1N1CCOCC1	15%	?	20	?
COc1cc(C(=O)N/N=C/c2cccc(Oc3ccccc3)c2)ccc1O	-21%	-13%[46.1 µM]	-78*	-13%[46.1 µM]
Cc1ccc(N=Nc2c(N)n[nH]c2N)cc1	20%	-6%[46.1 µM]	46	16%[46.1 µM]
CCCCNC(=O)NS(=O)(=O)c1ccc(N)cc1	.	.	18	.
CC1CCCN(C(=S)Nc2ccc(S(=O)(=O)N3CCCCC3)cc2)C1 (stereo not given)	-4%	-14%[46.1 µM]	-67*	-22%[46.1 µM]
SMILES	FMDV antiviral	Lassa entry inh	HCMV inh	Marburg entry inh
CN1CCC(OC(c2ccccc2)c2ccc(Cl)cc2)C1 (stereo not given)	-12%	?	-38	7.1µM*
CCn1c(NC(=O)c2cccc(Cn3cc(Cl)cn3)c2)nc2ccccc21	?	.	-68*	.
COc1ccc(NC(=O)CSc2nc3c(c(=O)[nH]2)CCC3)cc1	13%	14%[46.1 µM]	-4	23%[46.1 µM]
CC(C)c1ccc(/C=N/Nc2cc(N3CCOCC3)nc(N3CCOCC3)n2)cc1	-24%	?	-38	?
O=[N+]([O-])c1cccc(/C=N/Nc2nc(N3CCOCC3)nc(N3CCOCC3)n2)c1	-21%	-1%	-93*	?
COc1ccc(-n2c(-c3ccc(Cl)cc3)c[n+]3c2CCc2ccccc2-3)cc1	?	?	-99*	11µM*
CCCC(=O)Nc1nc(C)c(C(C)=O)s1	-1%	2%[46.1 µM]	-18	?
